Results on 96 compounds are retold here after PubChem BioAssay AID624304 (Sanford-Burnham Center for Chemical Genomics, 2012).

Out of some 360,000 compounds screened, about 1,800 (0.5%) were called active.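 Rule for the calls: active = interference check ratio from 0.5 to 1.5 plus GFP to RFP signal ratio inhibition reaching or exceeding a fixed threshold (cut at about 30% in these data, passing the limit was not always enough); inactive = the rest.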 Only a selection was taken, and actives are over-represented in it overall.

The experiment is described as follows: gst-4 reporter inhibition in live C. elegans – whole organism, uHTS, GFP/RFP fluorescence ratio, strain VP596, SKN-1 inhibitor project, primary screen (AID 624304). As to conditions: C. elegans VP596 Pgst-4::GFP/RFP ratio, acrylamide-induced, 24 h; at 21.8 µM; hits give high values.
`COc1ccc(CNC(=O)c2ccc(Br)s2)cc1OC`: the inhibition was -0.0485% (inactive).
For `CN1CCN(S(=O)(=O)c2ccc(N3CCN(c4ccccc4O)CC3)c([N+](=O)[O-])c2)CC1` the value was -7.8% (inactive); for `N#CC1(Nc2ccc3c4c(cccc24)CC3)CCCCC1`, 8.67% (inactive).
As for `CCn1c(=O)n(CC)c2cc(N3CCCC3)c(NC(=O)c3ccccc3Br)cc21`, the inhibition was -26.6% (inactive).
For `COCCn1cnc2c1c(=O)n(Cc1ccc(Br)cc1)c(=O)n2Cc1ccccc1` the value was 21.1% (inactive).
Regarding `CC(C)(C)C(=O)CSc1nc2ccccc2o1`, the inhibition was -6.68% (inactive).
For `CCc1nc2c(OCC(=O)C(C)(C)C)cccn2c1N(C)C(=O)c1ccccc1F` the value was 15.8% (inactive); for `N#CC1=C(N)Oc2c(sc3ccccc23)C1c1ccco1` (stereo unspecified), 35% (active); for `CC(=O)N1CCN(C(=O)C2(NC(=O)Nc3ccc(C)cc3)CCCCC2)CC1`, -13.7% (inactive).
With `CC1(C(=O)NS(=O)(=O)c2cccc(F)c2)CCN1C(=O)Cc1ccc(Cl)cc1Cl` (stereo unspecified), the inhibition is 15.6% (inactive).
For `O=C(CSc1c2c(nc3ccc(Cl)cc13)CCCC2)NCc1ccco1` the value was 82.7% (active); for `CNS(=O)(=O)c1ccc2c(c1)[nH]c(=S)n2C`, 45.2% (active).
For `COc1cccc(NC(=S)C(C#N)=C2N(C)c3ccccc3N2C)c1` the value was -3.75% (inactive).
The same measure for `Cc1nc2ccccn2c1C(=O)NN=C1CCN(C)CC1`: 8.18% (inactive); for `Fc1ccc(-c2csc(-c3ccc(C4SCCS4)cc3)n2)cc1F`: -2.79% (inactive).
For `CCO[C@@H]1OC(C(=O)NCc2nc3ccccc3[nH]2)=C[C@H](C2CCCCC2)[C@H]1CCCO`, the inhibition was 7.19% (inactive).
The same measure for `CCOC(=O)c1cccc(NC(=O)C2CCN(c3ncnc4c3nc3n4CCCCC3)CC2)c1`: -10.7% (inactive); for `COC(=O)c1ccc2nc(-c3cccc(Br)c3)c(Cc3ccccc3C(F)(F)F)n2c1`: -9.35% (inactive).
The same measure for `Oc1ccc(N=Nc2nccs2)c(O)c1`: 40.3% (active); for `Cc1ccc(C)c(NC(=O)COC(=O)c2nn(C)c(=O)c3ccccc23)c1`: 0.693% (inactive); for `COc1cc(OC)cc(C(=O)OCC(=O)Nc2sccc2C(N)=O)c1`: 0.966% (inactive).
As for `CCOC(=O)/C=C/CN(C(=O)OC(C)(C)C)S(=O)(=O)N1CC=CC1`, the inhibition was 35.2% (active).
The same measure for `CCNc1nc(NC(C)C)nc(N2CC(=O)N(CC(=O)OCC)C2=N)n1`: 3.01% (inactive); for `CCCC(NCC(=O)Nc1ccccc1C(=O)NC1CC1)c1ccccc1` (stereo unspecified): 11.1% (inactive).
For `Cc1nc2nc(C)c(CCC(=O)N3CCN(c4ccccc4)CC3)c(C)n2n1` the value was 35.7% (active).
The same measure for `COc1ccc(-n2nc(C(=O)Nc3cc(OC)c(OC)c(OC)c3)c3ccccc3c2=O)c(OC)c1`: 6.93% (inactive).
As for `COCCn1c(SCc2nc3cc(OC)c(OC)cc3c(=O)[nH]2)nnc1-c1ccncc1`, the inhibition is 13.8% (inactive).
The same measure for `CN=C1C=C/C(=N/N=c2\ccn(O)cc2C)C=C1C`: 41.1% (active); for `Nc1cc(C(F)(F)F)ccc1N1CCOCC1`: 2.47% (inactive); for `Cc1nn(CC#N)c(=O)n1N(C)c1ncc(C(F)(F)F)cc1Cl`: -3.68% (inactive).
For `O=C(Nc1ccc(-c2nnc(-c3ccccc3)o2)cc1)c1ccc(Br)o1` the value was 34.6% (active).
For `Cc1c(C(=O)NCC(c2ccco2)N2CCCC2)oc2ccc(Cl)cc12` (stereo unspecified) the value was 3.49% (inactive).
`O=C(NCCC1=CCCCC1)c1ccc(Cl)c([N+](=O)[O-])c1`: the inhibition was 7.85% (inactive).
On to `COc1ccc2nc(NC(=O)c3ccc(Br)s3)sc2c1`, for which the inhibition is 38.2% (active).
As for `CC1Cc2ccccc2N1C(=O)CSc1nnc(C2CC2)n1C` (stereo unspecified), the inhibition is 8.36% (inactive).
For `Cc1c(C2=CCN(S(=O)(=O)c3ccc(Cl)cc3)CC2)c2ccccc2n1C` the value was 40.5% (active); for `O=C(C1CCCO1)N1CCN(C(=O)C23CC4CC(CC(C4)C2)C3)CC1` (stereo unspecified), 24.4% (inactive).
For `CSc1nnc(CNC(=O)c2ccccc2)n1-c1ccc(F)cc1` the value was -6.87% (inactive); for `Cc1nc2cc(NC(=O)CSc3nc4c(C)cccc4cc3C#N)ccc2s1`, -3.68% (inactive).
For `Brc1ccc(-c2noc(-c3ccccc3)n2)o1` the value was 53.9% (active); for `Cc1cc(Br)cn2c(Cc3ccccc3C(F)(F)F)c(-c3ccc(Cl)cc3)nc12`, 12.9% (inactive).
`O=C(O)c1cccc(S(=O)(=O)N2CC=C(c3ccccc3)CC2)c1`: the inhibition is -4.6% (inactive).
The same measure for `Cc1cccc(CN2CCN(Cc3cnn(-c4ccccc4F)c3)CC2CCO)n1` (stereo unspecified): -14.6% (inactive).
For the compound `Cc1nc2ccccc2cc1OCc1ccc(F)cc1`, the inhibition is 90.3% (active).
In the case of `Cn1c(=NC(=O)C2CC2)sc2cc(F)cc(F)c21`, the inhibition is 38% (active).
For `O=C(COC(=O)/C=C/c1cccs1)NC1CCCCC1` the value was 4.24% (inactive).
For `C=CCC[C@H](Cc1ccc(F)cc1)C(=O)OC[C@@H](Cc1c[nH]c2ccccc12)NC(=O)[C@H](CC=C)CC(=O)N[C@H](CO)Cc1ccccc1` the value was 1.71% (inactive); for `COc1cccc(NC(=O)C(Sc2nnnn2C)c2ccccc2)c1` (stereo unspecified), 17.4% (inactive).
For `Cn1nnnc1SCC(=O)Nc1cccc(S(=O)(=O)N2CCCCC2)c1`, the inhibition is 6.32% (inactive).
The same measure for `CCCCNC(=O)C1(O)c2ccccc2NC(=O)N1c1ccc(Cl)cc1` (stereo unspecified): 19.1% (inactive).
As for `COc1cc2[nH]c(=S)n(CCN3CCCCC3C)c(=O)c2cc1OC` (stereo unspecified), the inhibition is 56.1% (active).
For `COc1ccc2oc(N)nc2c1` the value was 3.43% (inactive); for `COc1cccc(NC(=O)CC(c2ccc(OC(C)C)cc2)c2ccccc2OC)c1` (stereo unspecified), -0.0853% (inactive); for `CC(C)Sc1nc(N)nc2c1ncn2C1OC(CO)C(O)C1O` (stereo unspecified), 8.48% (inactive).
Consider `CCOc1cc(C)ccc1OCc1nnc(SCC(=O)Nc2cccc(C(=O)O)c2)n1-c1ccccc1`, for which the inhibition is -9.28% (inactive).
Regarding `CC1CN(c2cc(=O)n(-c3cccc(Br)c3)c(=O)[nH]2)CC(C)O1` (stereo unspecified), the inhibition is 5.49% (inactive).
Turning to `O=S(=O)(Cc1cc(Sc2ccccc2)nc(-c2ccccc2)n1)c1ccccc1`, the inhibition was 44.9% (active).
The same measure for `O=C(CCCNS(=O)(=O)c1cccc2nsnc12)NCCN1CCN(c2ccccc2F)CC1`: -3.19% (inactive); for `C=C(C)c1cccc(C(C)(C)NC(=O)NCCN(CC)CC)c1`: -10.6% (inactive); for `CCn1c(=S)[nH]c2cc(S(=O)(=O)N3CCOCC3)ccc21`: -5.66% (inactive).
The same measure for `CCS(=O)(=O)c1ccc2oc(SCC(=O)N3c4ccccc4CC3C)nc2c1` (stereo unspecified): -0.339% (inactive); for `CC(c1cccnc1)N(CCN(C)C)C(=O)Nc1ccc(Cl)c(Cl)c1` (stereo unspecified): 0.83% (inactive); for `Nc1nonc1-c1noc(-c2ccc(Br)o2)n1`: 34.9% (inactive).
Turning to `COc1ccc(C(=O)N/N=C(\C)CC(=O)Nc2ccc(Cl)cn2)cc1`, the inhibition was 3.73% (inactive).
For `Fc1cccc(Cl)c1COc1ccc(-c2nnco2)cc1` the value was 23.1% (inactive).
The same measure for `O=C(NCCCn1ccnc1)c1cc(-c2ccccc2)on1`: 8.95% (inactive); for `O=C(O)c1cccc2c1C(=O)N(C1CCCC1)C2`: -4.43% (inactive).
In the case of `CN(C)/C=N/c1cc(=O)n(C)c(=O)n1CC1CC1`, the inhibition is 8.63% (inactive).
For `CCCCOc1ccc(-c2nnc(-c3ccco3)o2)cc1` the value was 64.9% (active); for `COc1ccccc1C(=O)N(C1=NC(C)CS1)c1ccc(Cl)cc1` (stereo unspecified), -17.9% (inactive).
On to `COc1ccccc1-c1nnc(-c2ccc(F)cc2)o1`, for which the inhibition is 45% (active).
The same measure for `CCCc1ccc(S(=O)(=O)N2CCN(C(=O)c3cc(C)on3)CC2)cc1`: 12.9% (inactive); for `C=CCNc1nc(Nc2ccc(Cl)cc2)nc(OC)n1`: 13.7% (inactive).
The same measure for `CC(=O)c1ccc(N2CCN(C(=O)c3ccc(Cl)c(S(=O)(=O)NC4CC4)c3)CC2)c(F)c1`: 14.2% (inactive); for `COCCNc1nc(N)c([N+](=O)[O-])c(N2CCCCCC2)n1`: 23.7% (inactive).
For `c1ccc(Nc2nc(-c3ccncc3)cs2)nc1` the value was 38.3% (active); for `COc1ccc(N2CCN(C(=O)C3CCN(S(=O)(=O)c4ccc(C)cc4)CC3)CC2)cc1`, 5.77% (inactive); for `CCN(CC)S(=O)(=O)c1ccc(N(C)Cc2cccc(OC)c2OC)nc1`, 13.3% (inactive).
On to `CN1CCN(C(=O)c2ccc(NC(=O)c3ccc(Br)o3)cc2)CC1`, for which the inhibition is -9.6% (inactive).
For the compound `CC(=O)c1ccc(N2CCN(C(=O)CCNC(=O)Cn3ccc4ccccc4c3=O)CC2)cc1`, the inhibition was -6.32% (inactive).
For `Cn1c(=NC(=O)c2ccco2)sc2cccc(F)c21` the value was 7.91% (inactive); for `O=C(O)CCCN1C(=O)c2ccccc2Sc2ncccc21`, 45.5% (active); for `NS(=O)(=O)c1ccccc1NC(=O)c1c(O)c2ccccc2[nH]c1=O`, 5.41% (inactive).
For `CCS(=O)(=O)c1ccc(-c2cccc(NC(=O)c3ccc(Br)o3)c2)nn1` the value was 19.3% (inactive); for `FC(F)(F)c1ccc2nnc(-c3c(Cl)cccc3Cl)n2c1`, 13.4% (inactive); for `Clc1ccc(Cc2nnc(-c3cccs3)o2)cc1`, -1.16% (inactive).
Turning to `CC(C)c1nnc(NC(=O)C2CC(=O)N(CCc3ccc(F)cc3)C2)s1` (stereo unspecified), the inhibition is -6.45% (inactive).
For `CCOc1ccc(OCC)c(NC(=O)CN(C)S(=O)(=O)c2cccc3nsnc23)c1` the value was 27.2% (inactive).
For `CCC1CCCCN1C(=O)CSc1nc2c(c(=O)n(C)c(=O)n2C)n1C` (stereo unspecified) the value was 10.5% (inactive); for `Clc1ccc(Nc2nc(-c3cccs3)cs2)nc1`, 84.2% (active).
For `COc1ccnc2c1c(=O)n(Cc1cccc(F)c1)c(=O)n2C` the value was 13.9% (inactive); for `Cc1ccc2c(=O)oc(N(C)C)nc2c1`, 8.34% (inactive); for `CCOc1cc2[nH]c(=S)n(CCN3CCCCC3C)c(=O)c2cc1OCC` (stereo unspecified), -6.45% (inactive).
As to `Cc1cc(OCc2cc(C(=O)NCc3cc(C(C)C)no3)no2)cc(C)c1Cl`, the inhibition was 1.98% (inactive).
For `COc1ccccc1NC(=O)CCN1CCN(c2ccc(Cl)cc2)CC1` the value was 8.41% (inactive); for `O=C(NC1CCCC1)c1cc(-c2ccccc2)on1`, 37.3% (active).

A word on the inhibition: it is the change of the read-out against control, counted positive when it falls.
